Measurements: PubChem BioAssay AID602240 (Southern Research Specialized Biocontainment Screening …, 2012)
A number with no mark means an inactive call. The rule behind the calls is not given here.

Experiment: viability loss in Vero 76 cells – cell-based, set 2, cytotoxicity control, dose response (AID 602240)
Settings: Vero 76 cells viability, cytotoxicity counter-screen for VEEV; series mostly up to 50 µM; viability: at the top concentration

Row | SMILES | viability
1 | CCN1CCN(Cc2nc3ccc([N+](=O)[O-])cc3c(=O)n2-c2ccccc2F)CC1 | 73.1%
2 | O=c1nc(Nc2ccc(OCc3ccccc3)cc2)sc2ncccc12 | 80.5%
3 | O=C(Oc1ccc2ccccc2c1Br)N1CCCCCC1 | 80.8%
4 | Clc1ccc2nnnc(-c3ccccc3)c2c1 | 127%
5 | O=c1c2cc([N+](=O)[O-])ccc2nc(CN2CCN(c3ccccc3)CC2)n1-c1ccccc1F | 71.8%
